Screening results: PubChem BioAssay, National Center for Advancing Translational Sciences (NCATS)
Giardia FBPA inh – Giardia lamblia aldolase inhibition. A8B2U2. purified Giardia FBPA. Potency, µM (doses to about 59.6 µM), without a hit: at the top dose activity, negative = inhibition, usual class: inhibitors. 290,000 compounds, 0.71% hits. AID 2451; further: potency means the concentration at half of the fitted maximal effect; nearly all actives have a fitted effect of over 55% in size
Target sequence (A8B2U2 whole entry, looked up): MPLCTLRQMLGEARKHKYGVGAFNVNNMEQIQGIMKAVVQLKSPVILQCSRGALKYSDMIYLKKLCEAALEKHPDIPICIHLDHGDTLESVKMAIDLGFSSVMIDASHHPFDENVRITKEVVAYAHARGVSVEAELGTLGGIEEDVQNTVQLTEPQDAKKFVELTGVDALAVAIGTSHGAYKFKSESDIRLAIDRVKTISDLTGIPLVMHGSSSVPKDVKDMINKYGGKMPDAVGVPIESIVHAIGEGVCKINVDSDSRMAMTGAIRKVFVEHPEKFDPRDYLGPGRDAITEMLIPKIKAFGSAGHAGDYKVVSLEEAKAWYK
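40 nM FBPA preincubated 10 min at RT with compound (up to 57.5 uM final), then substrate plus GAPDH/TPI/NAD/arsenate coupling and diaphorase/resazurin added. Fluorescence read after 20 min at RT, 525/598 nm.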
FMDV inh – foot and mouth disease virus antiviral activity; AID 1159524; FMDV antiviral cell-based qHTS; Potency, µM (titrated, usually from 57.9 µM), inactives show at the top dose activity change, negative = inhibition, usual class: inhibitors; 410,000 compounds, 1.2% hits; calls by dose curve; tested in HEK293T cells; further: read-out not given here; potency means the concentration at half of the fitted maximal effect; nearly all actives have a fitted effect of over 45% in size
HCMV inh – human cytomegalovirus inhibition; activity change, negative = inhibition, % at 57.5 µM; 410,000 compounds, 4.5% hits; AID 1259415; HFF cells, HCMV-luciferase reporter, 72 h; active compounds read low; in the data active means activity change below about -60%; inconclusive means no clear call, values can overlap the other calls; inactive means above about -39%
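Two-dose cell screen: HFF monolayers treated with compounds and infected with luciferase-expressing HCMV at 1 PFU/cell, 72 h at 37C, then lysed for luciferase measurement.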
Marburg entry inh – inhibitors of Marburg virus binding or cell entry. Marburg virus pseudotyped entry inhibition, cell reporter. Potency, µM (top dose mostly 37.8 µM), without a hit: at the highest dose activity change, negative = inhibition, actives largely listed as inhibitors. 300,000 compounds, 1.8% hits. AID 540276; calls by dose curve; tested in HEK293 cells; further: potency means the concentration at half of the fitted maximal effect
Lassa entry inh – Lassa virus entry inhibition | Lassa virus pseudotype entry inhibition, cell reporter | Potency, µM (series often up to 37.9 µM), without a hit: at the highest dose activity change, negative = inhibition, most hits filed as inhibitors | 300,000 compounds, 1.2% hits; calls by dose curve; tested in HEK293 cells; further: potency means the concentration at half of the fitted maximal effect; nearly all actives have a fitted effect of over 50% in size
HCV inh – inhibitors of hepatitis C virus infection; Huh7.5.1 HCVcc-Cre infection, luciferase reporter, 44 h; 340,000 compounds, 3.4% hits; Potency, µM (doses to about 41.8 µM), without a hit: at the highest dose activity change, negative = inhibition, actives largely listed as inhibitors; AID 651820; further: potency means the concentration at half of the fitted maximal effect
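Infectious HCVcc-Cre (~0.5 moi) was added to cells just after compound, with cells seeded 4 h earlier at 1,000 per well. Luciferase activity after 44 h culture reported infection; substrate was incubated 15 min at room temperature before reading.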
An asterisk follows results filed as active; u = inconclusive; x = no result given; + = active, no number; ! = not confirmed by another sample; [ ] = remark or other dose. Rows were chosen to be rich in hits. Some 8.3% of all compounds tested hit in one or more screens of this group. Unless noted, the call rests on the fitted dose curve; in most records, active means well fitted curve in the direction sought with a large enough effect; inconclusive means small, poorly fitted or top-dose-only effect, or another doubt; inactive means no such curve, though single readings can be large; an effect the other way counts as inactive or inconclusive. On the % scale 0 is the no-effect control and ±100 the full control effect.

SMILES | Giardia FBPA inh | FMDV inh | HCMV inh | Marburg entry inh | Lassa entry inh | HCV inh
Cc1sc(NC(=S)NC(=O)c2ccccc2)c(C#N)c1C | x | 62% | 3 | u | 0% | 1%
CC(C)(C)c1cc(C(=O)N/N=C/c2ccc(F)cc2)n(-c2ccccc2)n1 | -2% | -6% | -74* | u | -22% | u
Cc1cccc(N2CCN(C(=S)c3ccccc3)CC2)c1 | u | -18% | -27 | u | -7% | -2%
CCN(CC)c1ccc(NC(=O)c2cc(OC)cc(OC)c2)c(C)c1 | -1% | -21% | -85* | u | u | u
COc1ccc(CCNC(=O)c2nc(SCc3ccc(C)cc3)ncc2Cl)cc1OC | x | u | -37 | -10%[46.1 µM] | -27%[46.1 µM] | x
COc1ccc(S(=O)(=O)Nc2ccc(S(=O)(=O)N3CCCCC3)cc2)cc1C | 13% | 96% | 5 | 13% | -12% | 35µM*
C[C@H]1[C@@H](NC(=O)Nc2ccc(C#N)cc2)CC[C@@]23CCCN2C(=O)CCC[C@@H]13 | x | x | -20 | x | x | x
Cc1c(CCOC(=O)C2C3CC4CC(C3)CC2C4)sc[n+]1CC(=O)c1ccc(Br)cc1 (centres undefined) | 6% | u | -103*! | u | -23% | u
CC1=NN(c2ccc(Cl)cc2)C(=O)/C1=C\c1cccn1-c1ccc(S(N)(=O)=O)cc1 | -7% | 40µM* | -8 | -3% | 2% | 5%
CN(C)CCCCOc1ccccc1-c1ccccc1 | u | 10% | 9 | 13µM* | u | 0%
CC(C)NC(=O)c1ccc(-n2c(=S)[nH]c3ccccc3c2=O)cc1 | -5% | x | -84* | x | x | x
COc1cc(OC)cc(C(=O)OCC(=O)Nc2cccc(S(=O)(=O)NC3=NCCCCC3)c2)c1 | x | 22µM* | -18 | u | 18% | u
CC(=O)Nc1ccc(NC(=O)c2ccc(CSc3ccccc3)o2)cc1 | 5% | 0% | -14 | 27%[46.1 µM] | 18% | 7%
O=C(COc1ccc(Br)cc1Br)NC1CCCC1 | 0% | 9% | -63* | x | x | u
C[C@H]1CN(c2ccccc2)C(=O)[C@H]1CC(=O)Nc1ccc(Br)cc1 | x | x | x | x | -4%[46.1 µM] | x
Cc1ccc(C)c(N2CCN(S(=O)(=O)c3ccc(-c4cc(C(F)(F)F)on4)s3)CC2)c1 | x | -16% | -16 | x | u | x
O=C(Cn1cc(S(=O)(=O)Cc2cccc(Cl)c2)c2ccccc21)Nc1ccccc1C(F)(F)F | x | 2% | u | x | 0%[46.1 µM] | x
NC(=O)c1ccccc1OCc1cccc2ccccc12 | 5% | 32% | -17 | -25%[46.1 µM] | 1%[46.1 µM] | u
COC(=O)c1ccc(OC)c(CN2CCCN(Cc3ccc(C)cc3)S2(=O)=O)c1 | x | 4% | + | x | 2%[46.1 µM] | x
C=C1C([C@@]2(C)C(OC(C)=O)CC(=O)O[C@@](C)(COC(C)=O)C2CC(=O)OC)C(OC=O)C(OC(=O)C(OC(C)=O)C(C)CC)[C@]2(C)C(c3ccoc3)CC(=O)C12O (some centres undefined) | -14% | 7% | x | x | x | x
Oc1[nH]c2ccccc2c1N=Nc1c(F)c(F)c(Cl)c(F)c1F | -4% | -5% | -97* | x | x | 0%
COc1ccc(Cl)cc1NC(=O)Cn1c(=O)n(CCC(=O)NCc2ccc3c(c2)OCO3)c(=O)c2ccccc21 | x | 18% | -64* | -20%[46.1 µM] | -1%[46.1 µM] | x
Cc1ccc2nc(/C(C#N)=C/c3ccc(-c4ccccc4C(=O)O)o3)[nH]c2c1 | 27% | 7% | -6 | x | x | 7%
COc1ccc(N(CC(=O)Nc2cc(C)on2)S(=O)(=O)c2ccc(Cl)cc2)cc1 | -5% | -8% | -1 | 0%[46.1 µM] | -16% | 14%
Cc1cccc2nc(-c3cccnc3)c(Nc3ccc(C(C)C)cc3)n12 | x | 28µM* | -83* | u | u | x
SMILES | Giardia FBPA inh | FMDV inh | HCMV inh | Marburg entry inh | Lassa entry inh | HCV inh
O=C(NCCn1cc(SCc2ccccc2)c2ccccc21)c1ccccc1F | -20% | u | 11 | u | u | 11µM*
O=C(NNC(=S)NC(=O)c1ccccc1)c1ccc([N+](=O)[O-])cc1 | 15% | -15% | 22 | x | x | -23%
COc1ccc(C2C=C3CNS(=O)(=O)C3CC2OC(=O)c2ccc(C(F)(F)F)cc2)cc1 (centres undefined) | -25% | x | x | x | x | x
C=CCOc1ccc([C@H]2/C(=C(/O)c3ccc(F)cc3)C(=O)C(=O)N2CCCN(C)C)cc1 | x | x | x | 21% | x | x
CCOc1ccc(-c2cc3c(=O)n(CC(=O)NCc4ccccc4)ccn3n2)cc1 | x | 35% | 54 | x | 3%[46.1 µM] | x
CCOc1ccc2c(c1)C(c1cccs1)=NNC(c1cccnc1)=N2 | -28% | -20% | -71* | -16%[46.1 µM] | -13% | 8%
C[C@@H](c1ccccc1)N1C[C@H](COCc2ccccc2)Oc2cc(N3CC[C@@H](N(C)C)C3)ccc2S1(=O)=O | x | 8% | u | x | x | x
COC(=O)c1ccccc1NC(=O)CN1CCC(n2nnc3cc(F)ccc32)CC1 | -1% | -14% | 62 | 4% | 1% | 4%
COc1ccc(-c2noc(C3CCCN(C(=O)c4ccccc4C)C3)n2)cc1 (centres undefined) | -1% | -27% | -39 | u | -29%[46.1 µM] | 32µM*
CCN1CCc2c(sc(-n3cccc3)c2C(CCC(C)C)NC(=O)NCCC(=O)OC)C1 (centres undefined) | x | -2% | -4 | x | u | x
O=C1CC(c2ccccc2)NC(=O)N1 (centres undefined) | 7% | -5% | -99* | -3% | -3% | 11%
COC1CCC(c2nnsc2N2C(=O)C3=C(CCCC3)C2=O)CC1 (centres undefined) | x | x | x | 10%[46.1 µM] | x | x
Cc1c(-c2nc(N)nc(Nc3ccc(F)cc3)n2)oc2ccccc12 | 3% | 3% | 62 | u | -6% | 10µM*
CCc1ccc(-c2cc3c(=O)n(CC(=O)NCCN4CCCCC4C)nc(C)n3n2)cc1 (centres undefined) | 3% | 3% | -7 | u | 16%[46.1 µM] | 11µM*
COc1ccc(-n2c(C(C)n3nc(C)c([N+](=O)[O-])c3C)n[nH]c2=S)cc1 (centres undefined) | u | 0% | -16 | 4% | 3% | 24%
Cc1cccc(N=C2NC(=O)/C(=C/c3cccn3C)S2)c1 | 2% | 27% | -33 | x | x | 11µM*
COC(=O)c1c(NC(=O)Cc2cccs2)sc2c1CCC(C)C2 (centres undefined) | -2% | x | -24 | 1% | 7% | u
CCC[C@H](CCC(=O)Nc1ccc(C(=O)OCC)cc1)C(=O)O | x | x | x | -6% | x | x
Cc1ccc(C)c(N2CCN(c3nc4ccccc4c(=O)n3-c3ccc(Cl)cc3)CC2)c1 | x | -19% | 2 | -28%[46.1 µM] | 16%[46.1 µM] | x
CC(C)(C)C(=O)NNC(=O)c1cc(C(C)(C)C)nn1Cc1ccccc1 | -2% | 0% | -31 | 10µM* | u | 8%
Cc1ccc(S(=O)(=O)N(C)c2ccc(C(=O)Nc3ccccn3)cc2)cc1 | x | u | -1 | 13% | -10% | -24%
Cc1cccc(C(=O)Oc2c(Br)cc(Br)cc2/C=N/NC(=O)c2ccncc2)c1 | x | -8% | -71* | u | 3% | 0%
CCCCCCCCCCCCC/C=C/[C@@H](O)[C@H](CO)NC(=O)CCCCCCCCCCCCCCC | -5% | -6%[6.7 µM] | x | x | x | x
Cc1ccc2oc(C(=O)Nc3nnc(C)s3)c(C)c2c1 | 2% | 21% | 135 | 1% | u | 27%
COc1ccc(-c2cc(C(=O)Oc3cccc(C)c3C)c3ccccc3n2)cc1 | x | -13% | -15 | x | -2%[46.1 µM] | x
CCCC(=O)Nc1ccc(C2C(=O)c3ccccc3C2=O)cc1 | -7% | 10µM* | 164 | u | -50% | 5µM*
CCS(=O)(=O)N1CCc2cc(C(=O)N3CCN(c4cccc(C(F)(F)F)c4)CC3)ccc21 | x | 0% | -32 | u | -15%[46.1 µM] | x
O=C(CCCN1C(=O)/C(=C/c2cccs2)SC1=S)Nc1cccnc1 | -9% | -9% | -98* | u | u | u
